H9c2 TAG inh = triacylglycerol accumulation inhibition. actives 0.66% (n = 230,000). H9c2 cells, Nile Red lipid (TAG) fluorescence; cells loaded with 200 µM oleic acid. inhibition, % at 12.5 µM. AID 651582;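 active = pattern-corrected inhibition of lipid staining of at least 50% with the nuclear-stain viability signal not falling by more than 50%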
aDG glyco act = increases alpha dystroglycan glycosylation; activation, % at 10 µM; actives 0.22% (n = 360,000); Pro5-aDG cells, alpha-DG glycosylation AlphaScreen (IIH6); 0% Pro5, 100% B10-LARGE cell signal;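 active = activation of at least 8% versus controls, or a plate z-score of at least 8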;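 note: Pro5 are CHO cells carrying HIG-tagged alpha-DG that lacks glycosylation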
NadD block = NadD (S. aureus) enzyme inhibition; purified NadD enzyme, colorimetric absorbance read-out; inhibition, % at 20 µM; actives 0.78% (n = 360,000); AID 602399; in the data active = inhibition above about 26%
MPTP block = blocks calcium-induced mitochondrial swelling. isolated mouse mitochondria, Ca2+ swelling absorbance, 30 min. inhibition, % at 10 µM. actives 1.4% (n = 360,000). AID 602449;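 active = inhibition of 50% or more, scaled per plate between neutral and stimulator controls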
MPTP counter = membrane potential counter-screen of mitochondrial pore inhibitors; isolated mitochondria, Rhodamine 123 fluorescence; shares compounds with MPTP block; inhibition, % at 10 µM; actives 78% (n = 5,000); AID 624504; in the data active = inhibition above about 22%
MPTP abs DR = MPTP inhibition, dose response swelling confirmation; shares compounds with MPTP block; isolated mitochondria swelling, absorbance; IC50, µM; actives 58% (n = 780); AID 651561; in the data active = IC50 below about 20 µM
MPTP cs DR = MPTP inhibitor counter-screen activity, dose response. shares compounds with MPTP block. isolated mitochondria counterscreen, fluorescence read-out. IC50, µM. actives 49% (n = 780); in the data active = IC50 below about 80 µM
Large screens that a line does not name were inactive (follow-up assays come after a bar, where shown). The list is not random: actives were taken first. Their share in the collection is about 2.7%.

CCC(Sc1nc2ccc(C)cc2[nH]1)C(=O)O (configuration not stated)	none (no result: H9c2 TAG inh)
O=C1C=C(c2n[nH]nc2-c2ccccc2)C[C@@H](c2ccc(F)cc2)C1	none
Cc1ccc(CNC(=S)NC2CCC(C(C)(C)C)CC2)cc1 (configuration not stated)	MPTP block 51 | MPTP counter 106
COc1cccc(NC(=O)CSc2ncnc3c2cnn3Cc2ccccc2)c1	MPTP block 55 (no result: H9c2 TAG inh) | MPTP counter 40
COc1ccc(-c2nc(S(=O)(=O)c3ccccc3)c(N3CCN(C)CC3)o2)cc1	none
CCCCC(=O)NC(c1ccc([N+](=O)[O-])cc1)c1c(O)ccc2ccccc12 (configuration not stated)	MPTP block 69 (no result: H9c2 TAG inh) | MPTP counter 79
CCOc1ccc(Nc2nc(Cc3nnc(SCC(=O)c4ccc(C)c(C)c4)o3)cs2)cc1	MPTP block 83 (no result: H9c2 TAG inh) | MPTP counter 74
CCc1nc2c(OCCC3CCCCC3)cccn2c1N(C)C(=O)C(C)C	none
COc1ccc(NC(=O)c2ccccc2F)cc1Cl	none
OCC1(Cc2cccc(C(F)(F)F)c2)CCN(Cc2cc(F)cc(F)c2)CC1	none
COc1ccccc1C(=O)CN1C(=O)NC2(CCc3ccccc32)C1=O (configuration not stated)	none
Nc1nonc1-n1nnc(C(=O)N/N=C/c2cccnc2)c1CSC1=NCCS1	none
Cc1cc(C)c(C#N)c(SCCS(=O)(=O)c2ccc(C(C)(C)C)cc2)n1	MPTP block 60.8 | MPTP counter 20.4
CC(=O)c1ccc(OCC(=O)c2cc(C)n(-c3ccc4c(c3)OCO4)c2C)cc1	MPTP block 80.2 (no result: H9c2 TAG inh) | MPTP counter 84.8
Cc1[nH]n(-c2ccccc2)c(=O)c1N=Nc1ccc2c(c1)OCCO2	none
COc1ccc(NS(=O)(=O)c2ccc3oc(SCc4ccc(F)cc4)nc3c2)cc1	MPTP block 60 | MPTP counter 50
CC(C)N=c1scc(-c2cccs2)n1/N=C/c1ccc(O)c(O)c1O	NadD block 31, MPTP block 95 (no result: H9c2 TAG inh) | MPTP counter 50
Cn1c(=O)c2cc(NC(=O)NCCc3cccs3)ccc2n1C/C=C/c1ccccc1	none
CCOC(=O)C1=C(CC)Nc2ccccc2N/C1=N\S(=O)(=O)c1cc(Br)ccc1Br	MPTP block 66 (no result: H9c2 TAG inh) | MPTP counter 82
CC(C)(C)OC(=O)C[C@H]1C/C=C\C[C@H](CC(=O)N(CCO)Cc2ccccc2)C(=O)N2CCC[C@H]2COC1=O	none
CC(=O)NC(NC(=S)Nc1cccc(Br)c1)C(Cl)(Cl)Cl (configuration not stated)	MPTP block 95.0 | MPTP counter 76.5
N#C/C(=N\Nc1cccc([N+](=O)[O-])c1)C(=O)c1ccc(Br)cc1	MPTP block 92.6 | MPTP counter 40.6
O=C(C=Cc1ccccc1O)c1ccccc1O	MPTP block 72 | MPTP counter 89
O=C(c1ccc(O)c(Br)c1)c1cc(Br)ccc1O	MPTP block 94.1 | MPTP counter 93.3
CCOC(=O)C(=O)Nc1ccc(OC)c(Cl)c1	none
CCCc1nc2c(Cl)cc(C(F)(F)F)cn2c1Cc1ccc(OC)cc1C	none (no result: H9c2 TAG inh)
O=C(Nc1ccc(Cl)cc1)OCc1cn(-c2ccc(Cl)cc2)nn1	MPTP block 85 | MPTP counter 83
O=C(CCCCN1CCCCC1)c1ccc2c(c1)Cc1ccccc1-2	MPTP block 95 | MPTP counter 81
CCOC(=O)c1c(-c2cccs2)csc1NC(=O)CC(C)C	MPTP block 57 | MPTP counter inactive | MPTP abs DR inactive | MPTP cs DR inactive
Cc1nc2ccccc2c2c1CC(C(C)(Cl)Br)O2 (configuration not stated)	MPTP block 59.5 | MPTP counter 83.5
CN(CCN1CCOCC1)C(=O)C1CCC(=O)N(Cc2ccc(Cl)cc2)C1 (configuration not stated)	none
C=C1CCN([C@@H](Cc2ccccc2)C(=O)NCCCc2ccccc2)S(=O)(=O)c2ccccc21	none
CCC(=O)Nc1nc2nc(-c3ccccc3)cc(-c3ccccc3)n2n1	none
CCCCNC(=O)C1c2ccccc2OCC(=O)N1CCCN1CCOCC1 (configuration not stated)	none (no result: H9c2 TAG inh)
COc1ccc(/C=C/C(=O)c2cc(Br)ccc2OC(=O)c2ccco2)cc1OC	none (no result: H9c2 TAG inh)
O=C(CCNc1ccc(Cc2ccncc2)cc1)c1ccc([N+](=O)[O-])cc1	MPTP block 75.2 | MPTP counter 67.9
Cc1csc2c(N3CCN(C(=S)Nc4ccc(C(F)(F)F)cc4)CC3)ncnc12	MPTP block 97 | MPTP counter 92
O=C(NCCN1CCCCC1)Nc1ccc([N+](=O)[O-])cc1	none
Cc1ccc2c(c1)C1CN(C)CCC1N2C(=O)Nc1ccc(Cl)cc1 (configuration not stated)	MPTP block 87.2 (no result: H9c2 TAG inh) | MPTP counter 94.2
CC(=O)OCCCNc1cc(Sc2ccc(Cl)cc2)c2nonc2c1[N+](=O)[O-]	none
O=C(O)c1c(-c2ccccc2)cnc2ccccc12	none
O=C(Nc1ccc(Oc2ccc(Cl)cc2)c(Cl)c1)c1cc(I)cc(I)c1O	MPTP block 105.9 | MPTP counter 74.4
COC(=O)c1ccc(NC(=S)NCCc2ccccc2C)cc1	MPTP block 99.9 (no result: H9c2 TAG inh) | MPTP counter 82.6
CCc1ccc(OCC(=O)Nc2ccc(-c3cc4ccccc4oc3=O)c(OC)c2)cc1	MPTP block 101 (no result: H9c2 TAG inh) | MPTP counter 97
Cc1cccc2sc(N(CCN(C)C)C(=O)C3CCN(S(=O)(=O)c4cccs4)CC3)nc12	MPTP block 72.1 | MPTP counter inactive | MPTP abs DR inactive | MPTP cs DR inactive
CCOc1cc(OCC)cc(C(=O)NC(=S)Nc2cccc(C(F)(F)F)c2)c1	none
COc1ccc(CN(C)c2ccc(S(=O)(=O)N3CCN(C)CC3)cc2[N+](=O)[O-])cc1OC	MPTP block 97 | MPTP counter 99
COc1cc(CCc2ccccc2)c(C(=O)O)c(O)c1CC=C(C)C	MPTP block 93 (no result: H9c2 TAG inh) | MPTP counter 69
NC(Cc1ccc(Cl)cc1)c1csc(Nc2ccc(C(=O)NCCCO)cn2)n1 (configuration not stated)	none
O=C(NCCN1CCOCC1)c1ccc2ccccc2c1	none
O=C(Nc1ccc([N+](=O)[O-])cc1)Nc1ccc2[nH]c(=O)[nH]c2c1	MPTP block 82 | MPTP counter 71
Nc1ccc2nc(CCCCCCCCc3nc4ccc(N)cc4[nH]3)[nH]c2c1	none
COc1ccc(CNC2CCCc3ccccc32)cc1OC (configuration not stated)	MPTP block 61 (no result: H9c2 TAG inh) | MPTP counter inactive | MPTP abs DR inactive | MPTP cs DR 69

Assay outcomes as filed in PubChem.
